The list is not random: actives were taken first. Their share in the collection is about 1.8%.
LYPLA2 counter: LYPLA2 inhibitors, primary screen, counter-screen for PME1 inhibitor project, biochemical, fluorescence polarization, FP-Rh probe ABPP | Acyl-protein thioesterase 2 (Homo sapiens), O95372 | recombinant LYPLA2 | inhibition, % at 5.9 µM | hit rate 0.38% among 320,000 | AID 2177, 2009;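 active = inhibition above the screen-wide mean plus 3 SD, limit set per campaign, cut at about 26% in these data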;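 also: 0% = LYPLA2 with DMSO and 100% = wells lacking LYPLA2 enzyme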
Fam108B counter: mouse Fam108B serine hydrolase inhibitors, primary screen, counter-screen for RBBP9 inhibitor project, biochemical, fluorescence polarization. inhibition, % at 9.51 µM. recombinant Fam108B, FP-Rh probe fluorescence polarization. hit rate 0.33% among 300,000. AID 1947, 2009;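 active = inhibition above the screen mean inhibition plus 3 SD, computed separately per campaign, cut at about 18% in these data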;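 also: inhibitors lower polarization as less probe binds the enzyme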
PME-1 primary: PME-1 inhibitors via competitive probe labeling, primary screen, biochemical, fluorescence polarization, FP-Rh probe, HTS. Protein phosphatase methylesterase 1 (Homo sapiens), Q9Y570. recombinant PME-1. inhibition, % at 5.9 µM. hit rate 0.53% among 320,000;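 active = inhibition above the campaign mean of all compounds plus 3 SD, cut at about 26% in these data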;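 also: competitive labeling of PME-1 active site by serine hydrolase directed probe; 0% = PME-1 with DMSO and 100% = wells lacking PME-1 enzyme; inhibitors block probe labeling so polarization falls and inhibition rises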
Target sequence (Q9Y570 whole entry, looked up): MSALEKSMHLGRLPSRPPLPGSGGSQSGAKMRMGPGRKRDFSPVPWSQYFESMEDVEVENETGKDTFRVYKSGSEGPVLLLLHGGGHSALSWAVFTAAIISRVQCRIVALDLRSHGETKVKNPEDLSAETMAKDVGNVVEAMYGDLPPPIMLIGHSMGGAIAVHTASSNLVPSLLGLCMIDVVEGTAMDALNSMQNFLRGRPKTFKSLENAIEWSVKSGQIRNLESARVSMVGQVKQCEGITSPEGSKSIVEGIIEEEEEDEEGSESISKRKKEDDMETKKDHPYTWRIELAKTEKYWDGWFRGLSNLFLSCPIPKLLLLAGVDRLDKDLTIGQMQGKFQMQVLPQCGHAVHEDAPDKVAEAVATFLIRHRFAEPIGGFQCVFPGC
GSTO1 inh: inhibitors of recombinant GSTO1, primary screen, counter-screen for RBBP9 inhibitor project, biochemical, fluorescence polarization; hit rate 1.1% among 300,000; AID 1974, 2009; activity-based probe fluorescence polarization; Glutathione S-transferase omega-1 (Homo sapiens), P78417; inhibition, % at 5.96 µM;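 active = inhibition above the campaign mean inhibition plus 3 SD, cut at about 35% in these data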;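 also: 0% = GSTO1-1 with DMSO and 100% = wells lacking GSTO1-1 enzyme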
LYPLA1 counter: LYPLA1 inhibitors, primary screen, counter-screen for PME1 inhibitor project, biochemical, fluorescence polarization, FP-Rh probe ABPP. Acyl-protein thioesterase 1 (Homo sapiens), O75608. recombinant LYPLA1. inhibition, % at 5.9 µM. hit rate 0.16% among 320,000. AID 2174, 2009;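 active = inhibition above the mean of all tested compounds plus 3 SD, set per campaign, cut at about 14% in these data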;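 also: inhibitors block serine hydrolase probe labeling of LYPLA1 so polarization falls; 0% = enzyme with DMSO and 100% = wells lacking LYPLA1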
Target sequence (O75608 whole entry, looked up): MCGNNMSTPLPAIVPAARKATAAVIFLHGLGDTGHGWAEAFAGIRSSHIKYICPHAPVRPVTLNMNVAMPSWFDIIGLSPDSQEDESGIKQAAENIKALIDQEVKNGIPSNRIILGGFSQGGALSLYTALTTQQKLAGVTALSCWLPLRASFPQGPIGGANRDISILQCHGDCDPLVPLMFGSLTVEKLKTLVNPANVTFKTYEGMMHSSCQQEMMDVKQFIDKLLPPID
PAD4 FP inh: human PAD4 inhibitors, primary screen, biochemical, fluorescence polarization, 1536-well format; recombinant PAD4, RCA probe fluorescence polarization; AID 485272, 2010; inhibition, % at 6.36 µM; hit rate 0.41% among 330,000; Protein-arginine deiminase type-4 (Homo sapiens), Q9UM07;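 active = percent inhibition above a cutoff equal to the mean of all tested compounds plus 3 SD, cut at about 15% in these data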;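 also: 0% = PAD4 with RCA probe and DMSO and 100% = probe without PAD4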
LYPLA2 confirm: LYPLA2 inhibitors, retest, confirmation, counter-screen for PME1 inhibitor project, biochemical, fluorescence polarization, FP-Rh probe ABPP; shares compounds with LYPLA2 counter; recombinant LYPLA2; inhibition, % at 5.9 µM; hit rate 72% among 1,100; AID 2232, 2010;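 active = mean inhibition across replicates above the hit cutoff set in the primary screen, cut at about 26% in these data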;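 also: blocked labeling of the enzyme by serine hydrolase FP-Rh probe lowers polarization; 0% = enzyme with DMSO and 100% = wells lacking LYPLA2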
LYPLA2 gel ABPP: LYPLA2 inhibitors in proteome, late-stage follow-up, gel-based competitive ABPP, fluorescence, assay provider; shares compounds with LYPLA2 counter; rhLYPLA2 in mouse brain proteome, gel ABPP FP-Rh; inhibition, % at 20 µM; hit rate 30% among 150; AID 652029, 2013;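 active = inhibition of LYPLA2 enzyme probe labeling above about 50%, limit read from the data; inactive = inhibition below that limit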;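 also: loss of FP-Rh probe labeling of the LYPLA2 gel band measured as band density; 0% = DMSO only control band and 100% = blank gel background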
Starred values were filed as active, the others as inactive; . = no result given.

SMILES | LYPLA2 counter | Fam108B counter | PME-1 primary | GSTO1 inh | LYPLA1 counter | PAD4 FP inh | LYPLA2 confirm | others
Cc1cnc(C(=O)OCC(=O)Nc2ccccc2-c2ccccc2)cn1 | 0 | . | 4 | . | 2 | -8 | .
COc1ccc(N2CCN(C(=O)c3ccc(NC(=O)C4=CSCCO4)cc3)CC2)cc1 | 35* | 1 | 5 | -4 | -4 | 6 | 38*
CC(=O)c1ccc(CCCCCCCCCC(=O)O)s1 | 59* | 0 | -3 | 5 | 3 | 0 | 57* | LYPLA2 gel ABPP=18
CC(=O)c1ccc(N2CCN(C(=O)c3ccc(OCc4c(C)noc4C)cc3)CC2)cc1 | 37* | -5 | -7 | -1 | -4 | 6 | 28*
COc1ccc(C(=O)O/N=C2\CCCc3nonc32)cc1 | 42* | 2 | 8 | 2 | 1 | 4 | 61*
COc1ccccc1-c1nnc(N)s1 | 28* | -2 | 1 | 2 | 6 | -6 | -2
CCOc1ccc(N2C(=O)CC(NC3CCN(C(=O)c4cccs4)CC3)C2=O)cc1 (centres undefined) | 6 | 2 | 5 | 0 | 2 | -4 | .
O=C(O)CC/C(=N/NC(=O)CNC(=O)Cc1ccccc1)c1ccccc1 | 1 | -1 | -3 | 11 | -2 | 0 | .
CCOc1ccc2c(c1)OC(c1ccc(OC)cc1)(C(F)(F)F)NC2=O (centres undefined) | 4 | 4 | 5 | -1 | -1 | 1 | .
CN(C)C(=O)CN1C(=O)NC(c2ccccc2)(c2ccccc2)C1=O | 7 | 4 | 2 | 4 | -2 | -4 | .
Cc1c(Cc2ccccc2)c(=O)oc2cc(OCc3ccc(C(=O)O)cc3)ccc12 | 28* | -3 | -4 | -10 | 13 | -5 | 52* | LYPLA2 gel ABPP=24
Cc1ccc(S(=O)(=O)N(C)C)cc1NC(=O)CCCNC(=O)c1ccc(Cl)cc1 | 6 | 2 | -2 | 12 | 1 | 3 | .
CCN(CC)C(=O)[C@H]1C[C@H](CC(=O)NCc2ccco2)C(=O)N2CCc3c([nH]c4cc(CCC(=O)N(C)C)ccc34)[C@]12C | . | . | . | . | . | 5 | .
CC(=O)Nc1ccc(NC(=O)COC(=O)c2ccccn2)cc1 | 3 | 0 | -5 | 20 | 0 | 5 | .
COc1ccc(SC[C@H](Cc2ccccc2)N2CC[C@@H](C(C)(C)C)CCC2=O)cc1 | 4 | . | -6 | . | 0 | -1 | .
CC(C)(C)c1ccc(S(=O)(=O)Nc2ccccn2)cc1 | -1 | 0 | -3 | 6 | -1 | -3 | .
O=C1NC(c2ccc(Br)cc2)Oc2ccccc21 (centres undefined) | -1 | -6 | 3 | 1 | -3 | 0 | .
Cc1cc(C(=O)COc2cccnc2[N+](=O)[O-])c(C)n1-c1ccccc1F | 28* | 0 | 3 | 30 | 2 | -11 | 25
COc1cc(C(=O)Nc2ccc(N3CCN(C(=O)c4ccc(C)cc4)CC3)cc2)cc(OC)c1OC | 38* | -1 | 3 | -3 | 8 | -8 | 50* | LYPLA2 gel ABPP=35
Cc1ccc(S(=O)(=O)N(C)CC(=O)O/N=C(\N)c2ccc([N+](=O)[O-])cc2)cc1 | 67* | -5 | -10 | -2 | 7 | 2 | 58* | LYPLA2 gel ABPP=0
CCOc1ccc(N2C(=O)CC(N3CCN(c4ccc(C(=O)c5ccncc5)cc4)CC3)C2=O)cc1 (centres undefined) | 29* | 4 | -4 | 6 | 5 | -3 | 20
Cc1cccc(C)c1NC(=O)CNC(=O)C(C)N1CCN(c2cccc(Cl)c2)CC1 (centres undefined) | 10 | . | -7 | . | 3 | -2 | .
CN1CCN(c2cc(N3CCN(C(=O)c4ccco4)CC3)c3c4c(onc24)-c2ccccc2C3=O)CC1 | 1 | 7 | 11 | 17 | 1 | -4 | .
COc1ccc(S(=O)(=O)CCC(=O)N2CCN(c3ccc([N+](=O)[O-])cc3)CC2)cc1 | 55* | -1 | 3 | 4 | 9 | -2 | 58* | LYPLA2 gel ABPP=25
CN(CC(=O)O/N=C(\N)c1ccc([N+](=O)[O-])cc1)S(=O)(=O)c1ccccc1 | 29* | 2 | -4 | 1 | -1 | 0 | 18
SMILES | LYPLA2 counter | Fam108B counter | PME-1 primary | GSTO1 inh | LYPLA1 counter | PAD4 FP inh | LYPLA2 confirm | others
CCOC(=O)c1c(C)[nH]c(C(=O)COC(=O)CCNS(=O)(=O)c2ccc(NC(C)=O)cc2)c1C | . | . | . | . | . | -5 | .
COc1ccc(Cl)cc1Nc1nc(-c2sc(NC(=O)c3ccccc3)nc2C)cs1 | -16 | 1 | 16 | -1 | -14 | -10 | .
CCOC(=O)N1CCN(C(=O)c2ccc(Cn3c(=S)[nH]c4cc(C(=O)OC)ccc4c3=O)cc2)CC1 | 29* | -2 | -5 | 4 | 3 | -2 | 19
O=C(Nc1ccc([N+](=O)[O-])cc1)c1ccc(Cn2cc([N+](=O)[O-])cn2)cc1 | 46* | -5 | 2 | -1 | -6 | 7 | 49*
CN(C(=O)c1ccccc1-c1ncc[nH]1)C1CCCN(Cc2ccccc2F)C1 (centres undefined) | 4 | 8 | 5 | 7 | 2 | 0 | .
O=C(C1CCN(c2ncnc3c2nc2n3CCCCC2)CC1)N1CCN(c2cccc(Cl)c2)CC1 | 34* | 6 | -1 | -12 | 6 | -4 | 26*
O=C(CNC(=O)c1ccc(S(=O)(=O)N2CCCC2)cc1)N/N=C/c1c(Cl)cccc1Cl | 26* | -5 | 0 | 5 | -2 | -4 | 22
Oc1oc(-c2ccccc2Br)nc1C=Nc1ccc(Br)cn1 | 0 | 4 | 1 | -6 | -2 | 5 | .
COc1ccc(/C=C2\SC(=O)N(CC(=O)NC3CCS(=O)(=O)C3)C2=O)cc1 (centres undefined) | -2 | -3 | 3 | 11 | -2 | 5 | .
CCN(CC)S(=O)(=O)c1ccc(N2CCOCC2)c(NC(=O)COc2ccc(C#N)cc2)c1 | 77* | -4 | 11 | 14 | 4 | -7 | 79* | LYPLA2 gel ABPP=64*
O=C(OCc1ccc([N+](=O)[O-])cc1)c1cc(S(=O)(=O)N2CCCCC2)ccc1N1CCOCC1 | 27* | 0 | -1 | -10 | 2 | 2 | 33*

Assay outcomes from PubChem BioAssay.
